About 7,900 targets were measured; listed, in parts, are those with a hit and a random draw of the rest. About 0.6% of all pairs of compound and target were hits. A number with no mark means an inactive call.
Key:
Test in all cases: log2 fold change, soluble protein after heating vs DMSO (PISA); higher = thermal stabilisation; K562 cells, 10 uM, 30 min; active = over 0.2 and 3.5 SD of the protein, either way, in both replicates (recomputed)
[1] = compound: CS(=O)(=O)c1ccc(-c2cnc(N)c(C(=O)Nc3ccccc3)n2)cc1
Procedure, shortened: (§1)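 K562 cells at 2×10^6 cells/mL were exposed to 10 μM compound for 30 min, then aliquots were heated for 3 min across 48°C-58°C, pooled, and extracted in PBS containing 0.5% NP-40 at 4°C. The supernatant after 21,000xg for 90 min was taken as soluble protein and measured by TMTpro 16plex LC-MS/MS with channel sums equalised. Thermal stability is reported relative to control samples, with values from duplicates. Fold changes are given on a log2 scale.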

[2] = compound: C[C@@H](Oc1cc(-c2cnn(C3CCNCC3)c2)cnc1N)c1c(Cl)ccc(F)c1Cl [crizotinib]
Procedure, shortened: as §1

[3] = compound: C[C@@H]1COCCN1C2=NC(=NC(=C2)C3(CC3)S(=O)(=O)C)C4=C5C=CNC5=CC=C4
Procedure, shortened: as §1

[4] = compound: C[C@H](C1=CC=C(C=C1)C(=O)NC2=C3C=CNC3=NC=C2)N
Procedure, shortened: as §1

[5] = compound: C[C@H](Nc1ncnc2nc[nH]c12)c1cc2cccc(Cl)c2c(=O)n1-c1ccccc1 [duvelisib]
Procedure, shortened: as §1

[6] = compound: Cc1cc(Nc2cc(CN3CCOCC3)c3nc(C)c(Cc4ccc(Cl)cc4F)n3n2)n[nH]1 [gandotinib]
Procedure, shortened: as §1

[7] = compound: Cc1cc(Nc2cc(N3CCN(C)CC3)nc(Sc3ccc(NC(=O)C4CC4)cc3)n2)n[nH]1 [tozasertib]
Procedure, shortened: as §1

[8] = compound: Cc1cc(SCc2sc(-c3ccc(C(F)(F)F)cc3)nc2C)ccc1OCC(=O)O
Procedure, shortened: as §1

[9] = compound: Cc1ccc(-n2nc(C(C)(C)C)cc2NC(=O)Nc2ccc(OCCN3CCOCC3)c3ccccc23)cc1 [doramapimod]
Procedure, shortened: as §1

[10] = compound: Cc1ccc(C(=O)N(CCCN)[C@@H](c2nc3cc(Cl)ccc3c(=O)n2Cc2ccccc2)C(C)C)cc1 [ispinesib]
Procedure, shortened: as §1

[11] = compound: Cc1ccc(NC(=O)c2ccc(CN3CC[C@H](N(C)C)C3)c(C(F)(F)F)c2)cc1Nc1nccc(-c2cncnc2)n1 [bafetinib]
Procedure, shortened: as §1

[12] = compound: Cc1cccc(CC(=O)N2CCc3c2ccc(-c2cn(C)c4ncnc(N)c24)c3F)n1
Procedure, shortened: as §1

[13] = compound: Cc1cn(-c2cc(NC(=O)c3ccc(C)c(Nc4nccc(-c5cccnc5)n4)c3)cc(C(F)(F)F)c2)cn1 [nilotinib]
Procedure, shortened: as §1

[14] = compound: Cc1nc(Nc2n[nH]c3c2CN(C(=O)N[C@H](CN(C)C)c2ccccc2)C3(C)C)c2sccc2n1
Procedure, shortened: as §1

[15] = compound: Cc1nc(Nc2ncc(C(=O)Nc3c(C)cccc3Cl)s2)cc(N2CCN(CCO)CC2)n1 [dasatinib]
Procedure, shortened: as §1

[16] = compound: Cc1ncc(-c2ccnc(Nc3ccc(S(C)(=O)=O)cc3)n2)n1C(C)C
Procedure, shortened: as §1

[17] = compound: Cn1cc(-c2ccc3c(c2)CCN3C(=O)Cc2cccc(C(F)(F)F)c2)c2c(N)ncnc21
Procedure, shortened: as §1

[18] = compound: Cn1cc(-c2ccc3nnc(C(F)(F)c4ccc5ncccc5c4)n3n2)cn1
Procedure, shortened: as §1

[19] = compound: Cn1cncc1[C@@](N)(c1ccc(Cl)cc1)c1ccc2c(c1)c(-c1cccc(Cl)c1)cc(=O)n2C [tipifarnib]
Procedure, shortened: as §1

[20] = compound: FC(F)(F)c1ccc(/C=C/c2nc(COc3ccc(CCCCn4ccnn4)cc3)co2)cc1 [mubritinib]
Procedure, shortened: as §1

Sequence of UniProt O00560 (O00560 whole entry, looked up): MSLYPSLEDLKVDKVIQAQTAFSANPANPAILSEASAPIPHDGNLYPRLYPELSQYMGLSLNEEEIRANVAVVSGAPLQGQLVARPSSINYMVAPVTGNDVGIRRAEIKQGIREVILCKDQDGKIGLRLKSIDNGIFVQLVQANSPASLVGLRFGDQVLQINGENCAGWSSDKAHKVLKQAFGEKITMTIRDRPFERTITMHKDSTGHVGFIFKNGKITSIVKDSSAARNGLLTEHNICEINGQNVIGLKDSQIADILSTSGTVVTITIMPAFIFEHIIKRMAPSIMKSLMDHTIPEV
Sequence of UniProt Q92878 (Q92878 whole entry, looked up): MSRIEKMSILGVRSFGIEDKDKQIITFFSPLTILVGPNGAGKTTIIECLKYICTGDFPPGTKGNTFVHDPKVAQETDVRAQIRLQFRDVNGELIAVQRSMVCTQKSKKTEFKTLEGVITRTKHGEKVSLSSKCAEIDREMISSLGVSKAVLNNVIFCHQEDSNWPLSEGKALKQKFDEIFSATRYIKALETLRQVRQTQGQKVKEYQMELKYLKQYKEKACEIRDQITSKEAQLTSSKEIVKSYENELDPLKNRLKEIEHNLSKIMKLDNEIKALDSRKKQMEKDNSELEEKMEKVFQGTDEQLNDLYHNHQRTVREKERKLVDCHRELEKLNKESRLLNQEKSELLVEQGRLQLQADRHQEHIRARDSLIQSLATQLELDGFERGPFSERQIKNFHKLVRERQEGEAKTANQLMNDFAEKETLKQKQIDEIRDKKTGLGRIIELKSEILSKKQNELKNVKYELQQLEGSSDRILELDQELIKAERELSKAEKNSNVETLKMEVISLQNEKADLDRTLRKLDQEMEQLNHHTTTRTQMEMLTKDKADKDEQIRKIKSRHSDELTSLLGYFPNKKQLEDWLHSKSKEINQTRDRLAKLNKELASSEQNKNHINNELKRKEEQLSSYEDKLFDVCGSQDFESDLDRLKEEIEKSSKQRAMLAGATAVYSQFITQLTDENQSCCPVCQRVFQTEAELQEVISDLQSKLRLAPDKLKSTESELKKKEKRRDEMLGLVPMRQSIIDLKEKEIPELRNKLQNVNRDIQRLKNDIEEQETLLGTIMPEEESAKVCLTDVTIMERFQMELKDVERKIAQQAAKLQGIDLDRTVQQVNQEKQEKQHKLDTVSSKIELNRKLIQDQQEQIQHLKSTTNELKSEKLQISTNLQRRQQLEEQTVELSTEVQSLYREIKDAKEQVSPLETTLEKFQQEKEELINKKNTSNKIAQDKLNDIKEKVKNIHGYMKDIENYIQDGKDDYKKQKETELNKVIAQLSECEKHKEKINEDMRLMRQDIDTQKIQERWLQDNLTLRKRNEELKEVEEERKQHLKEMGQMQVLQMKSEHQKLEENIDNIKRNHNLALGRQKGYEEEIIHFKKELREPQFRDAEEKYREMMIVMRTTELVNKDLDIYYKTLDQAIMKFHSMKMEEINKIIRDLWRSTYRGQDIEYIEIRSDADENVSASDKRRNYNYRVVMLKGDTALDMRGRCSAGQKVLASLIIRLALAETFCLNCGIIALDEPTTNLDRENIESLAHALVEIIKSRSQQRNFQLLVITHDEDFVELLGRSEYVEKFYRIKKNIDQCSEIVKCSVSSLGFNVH
Sequence of UniProt Q8N5L8 (Q8N5L8 whole entry, looked up): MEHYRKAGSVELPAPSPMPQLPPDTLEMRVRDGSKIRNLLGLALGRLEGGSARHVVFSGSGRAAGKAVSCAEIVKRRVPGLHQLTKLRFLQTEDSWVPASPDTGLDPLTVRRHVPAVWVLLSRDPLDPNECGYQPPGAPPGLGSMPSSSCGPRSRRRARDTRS
Sequence of UniProt O15027 (O15027 whole entry, looked up): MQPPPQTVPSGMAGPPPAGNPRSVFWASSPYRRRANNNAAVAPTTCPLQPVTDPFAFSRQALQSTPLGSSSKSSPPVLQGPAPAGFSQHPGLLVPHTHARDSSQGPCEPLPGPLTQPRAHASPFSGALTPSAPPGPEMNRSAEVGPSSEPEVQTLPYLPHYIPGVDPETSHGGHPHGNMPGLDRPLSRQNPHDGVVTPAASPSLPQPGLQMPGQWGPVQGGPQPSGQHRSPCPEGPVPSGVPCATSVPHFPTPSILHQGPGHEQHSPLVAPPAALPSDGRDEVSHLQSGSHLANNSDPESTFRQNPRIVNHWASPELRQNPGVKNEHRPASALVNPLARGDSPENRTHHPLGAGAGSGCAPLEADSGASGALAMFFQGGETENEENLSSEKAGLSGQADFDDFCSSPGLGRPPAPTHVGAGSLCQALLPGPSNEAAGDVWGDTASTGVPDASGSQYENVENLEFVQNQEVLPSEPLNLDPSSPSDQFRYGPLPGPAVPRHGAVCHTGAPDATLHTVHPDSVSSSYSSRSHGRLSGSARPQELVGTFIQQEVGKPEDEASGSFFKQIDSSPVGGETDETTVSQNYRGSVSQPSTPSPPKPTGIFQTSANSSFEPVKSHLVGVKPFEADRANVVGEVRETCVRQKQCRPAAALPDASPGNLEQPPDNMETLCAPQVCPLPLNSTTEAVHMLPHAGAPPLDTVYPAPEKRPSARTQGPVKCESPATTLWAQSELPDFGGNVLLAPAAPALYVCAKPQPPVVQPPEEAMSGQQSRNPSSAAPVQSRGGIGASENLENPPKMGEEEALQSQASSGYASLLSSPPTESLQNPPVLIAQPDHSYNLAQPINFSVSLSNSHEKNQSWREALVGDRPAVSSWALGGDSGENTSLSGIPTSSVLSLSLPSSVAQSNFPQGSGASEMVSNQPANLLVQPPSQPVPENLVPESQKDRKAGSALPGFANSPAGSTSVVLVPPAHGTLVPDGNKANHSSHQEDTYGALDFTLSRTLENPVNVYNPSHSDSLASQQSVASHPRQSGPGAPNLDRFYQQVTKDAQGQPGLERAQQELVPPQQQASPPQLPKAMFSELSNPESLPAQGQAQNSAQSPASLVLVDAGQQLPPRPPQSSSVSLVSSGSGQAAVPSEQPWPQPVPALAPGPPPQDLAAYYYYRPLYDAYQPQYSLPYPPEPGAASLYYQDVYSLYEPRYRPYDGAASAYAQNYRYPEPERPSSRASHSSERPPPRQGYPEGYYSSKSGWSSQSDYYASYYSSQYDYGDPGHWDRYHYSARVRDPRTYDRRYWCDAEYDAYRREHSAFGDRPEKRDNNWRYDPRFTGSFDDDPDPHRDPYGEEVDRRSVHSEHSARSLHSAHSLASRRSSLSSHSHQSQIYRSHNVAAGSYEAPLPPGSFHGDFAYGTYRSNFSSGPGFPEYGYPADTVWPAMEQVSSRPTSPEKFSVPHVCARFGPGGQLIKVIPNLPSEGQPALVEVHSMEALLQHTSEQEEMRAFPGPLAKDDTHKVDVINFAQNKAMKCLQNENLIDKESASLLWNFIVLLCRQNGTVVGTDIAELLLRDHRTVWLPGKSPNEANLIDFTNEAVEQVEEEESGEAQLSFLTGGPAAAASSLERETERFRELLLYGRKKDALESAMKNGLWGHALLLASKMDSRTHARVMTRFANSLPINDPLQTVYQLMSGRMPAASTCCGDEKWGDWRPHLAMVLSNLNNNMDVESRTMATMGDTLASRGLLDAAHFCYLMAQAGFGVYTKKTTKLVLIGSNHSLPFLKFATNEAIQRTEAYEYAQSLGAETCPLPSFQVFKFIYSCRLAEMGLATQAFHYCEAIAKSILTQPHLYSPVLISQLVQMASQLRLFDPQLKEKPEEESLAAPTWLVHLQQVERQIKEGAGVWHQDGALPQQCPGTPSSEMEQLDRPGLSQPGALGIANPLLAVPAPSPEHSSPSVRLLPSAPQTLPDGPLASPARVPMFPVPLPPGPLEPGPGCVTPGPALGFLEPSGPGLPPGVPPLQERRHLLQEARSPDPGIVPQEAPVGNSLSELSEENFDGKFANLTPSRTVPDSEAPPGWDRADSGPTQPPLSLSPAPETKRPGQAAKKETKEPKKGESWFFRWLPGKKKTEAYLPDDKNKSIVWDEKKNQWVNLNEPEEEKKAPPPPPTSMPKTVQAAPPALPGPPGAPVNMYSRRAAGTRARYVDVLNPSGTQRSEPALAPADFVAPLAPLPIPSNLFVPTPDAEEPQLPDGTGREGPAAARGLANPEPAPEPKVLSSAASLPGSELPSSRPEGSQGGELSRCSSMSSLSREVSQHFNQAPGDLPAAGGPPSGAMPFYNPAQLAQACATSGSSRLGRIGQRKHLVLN
Sequence of UniProt P51812 (P51812 whole entry, looked up): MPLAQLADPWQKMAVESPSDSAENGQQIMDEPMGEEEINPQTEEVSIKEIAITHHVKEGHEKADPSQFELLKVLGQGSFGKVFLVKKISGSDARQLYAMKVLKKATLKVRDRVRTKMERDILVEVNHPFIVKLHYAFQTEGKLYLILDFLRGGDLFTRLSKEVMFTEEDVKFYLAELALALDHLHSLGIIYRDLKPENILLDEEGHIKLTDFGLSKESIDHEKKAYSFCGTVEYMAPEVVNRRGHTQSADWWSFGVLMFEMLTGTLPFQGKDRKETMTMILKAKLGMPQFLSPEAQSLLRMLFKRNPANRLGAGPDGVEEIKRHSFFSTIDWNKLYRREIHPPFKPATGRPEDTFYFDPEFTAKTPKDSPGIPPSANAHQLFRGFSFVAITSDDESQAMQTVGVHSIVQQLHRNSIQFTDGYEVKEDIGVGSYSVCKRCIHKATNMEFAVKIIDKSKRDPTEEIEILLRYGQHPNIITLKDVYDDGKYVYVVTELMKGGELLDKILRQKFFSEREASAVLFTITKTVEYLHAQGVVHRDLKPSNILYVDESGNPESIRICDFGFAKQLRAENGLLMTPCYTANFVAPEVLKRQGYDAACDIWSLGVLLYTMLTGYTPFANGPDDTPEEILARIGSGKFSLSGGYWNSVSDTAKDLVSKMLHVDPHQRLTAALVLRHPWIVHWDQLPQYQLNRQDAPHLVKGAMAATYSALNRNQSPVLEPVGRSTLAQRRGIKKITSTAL
Sequence of UniProt P35244 (P35244 whole entry, looked up): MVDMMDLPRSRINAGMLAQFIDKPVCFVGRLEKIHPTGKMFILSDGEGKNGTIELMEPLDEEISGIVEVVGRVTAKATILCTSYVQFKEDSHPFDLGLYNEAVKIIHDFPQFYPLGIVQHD

Row | Target | log2 fold change [1] | log2 fold change [2] | log2 fold change [3] | log2 fold change [4] | log2 fold change [5] | log2 fold change [6] | log2 fold change [7] | log2 fold change [8] | log2 fold change [9] | log2 fold change [10] | log2 fold change [11] | log2 fold change [12] | log2 fold change [13] | log2 fold change [14] | log2 fold change [15] | log2 fold change [16] | log2 fold change [17] | log2 fold change [18] | log2 fold change [19] | log2 fold change [20]
1 | SEC16A isoform 5 (UniProt O15027) | -0.032 | -0.231 | -0.113 | 0.143 | 0.004 | 0.087 | -0.014 | 0.118 | 0.023 | -0.119 | 0.023 | 0.096 | 0.017 | -0.048 | -0.169 | 0.021 | -0.006 | -0.051 | 0.012 | -0.081
2 | RGS10 (UniProt O43665) | 0.014 | -0.045 | 0.012 | -0.231 | 0.008 | -0.023 | 0.053 | 0.024 | 0.006 | 0.017 | -0.08 | 0.032 | -0.057 | 0.002 | -0.034 | 0.009 | 0.126 | -0.031 | -0.043 | -0.019
3 | SCD (UniProt O00767) | 0.024 | -0.2 | -0.06 | -0.068 | 0.007 | -0.061 | -0.07 | -0.119 | -0.028 | -0.319 | -0.153 | 0.109 | -0.063 | -0.007 | -0.026 | -0.019 | 0.013 | 0.034 | 0.075 | 0.019
4 | RPA3 (UniProt P35244) | -0.044 | 0.042 | -0.162 | -0.098 | 0.043 | 0.11 | 0.053 | 0.003 | -0.054 | 0.109 | 0.023 | 0.086 | -0.034 | -0.047 | 0.016 | 0.022 | 0.105 | -0.002 | 0.014 | 0.024
5 | RETSAT (UniProt Q6NUM9) | -0.038 | 0.005 | -0.129 | -0.003 | 0.083 | 0.284 | -0.103 | 0.036 | 0.147 | -0.008 | -0.011 | -0.034 | 0.154 | -0.076 | -0.001 | 0.511 (active) | 0.045 | -0.002 | -0.052 | 0.182
6 | RTF2 (UniProt Q9BY42) | -0.005 | 0.234 | -0.061 | -0.089 | 0.116 | 0.104 | 0.166 | -0.003 | -0.083 | 0.151 | -0.074 | -0.001 | -0.045 | -0.125 | -0.012 | 0.039 | -0.071 | -0.039 | -0.065 | -0.047
7 | RAD51 (UniProt Q06609) | 0.005 | -0.061 | -0.079 | -0.019 | 0.108 | 0.01 | -0.026 | -0.005 | -0.025 | -0.009 | -0.002 | 0.021 | -0.082 | -0.006 | -0.009 | 0.04 | 0.037 | 0.003 | 0.11 | -0.017
8 | RPS16 (UniProt P62249) | -0.107 | 0 | -0.353 | 0.214 | -0.118 | 0.172 | 0.021 | -0.023 | 0.055 | -0.088 | 0.279 | -0.026 | 0.07 | 0.207 | 0.053 | -0.019 | -0.078 | -0.048 | 0.107 | -0.066
9 | RPS5 (UniProt P46782) | -0.081 | 0 | -0.255 | 0.176 | -0.081 | 0.108 | 0.029 | 0.017 | 0.069 | -0.073 | 0.2 | 0.002 | 0.046 | 0.178 | 0.069 | -0.035 | -0.122 | -0.08 | 0.042 | 0.007
10 | RAC1 (UniProt P63000) | -0.094 | 0 | -0.04 | -0.06 | 0.001 | -0.037 | 0.065 | -0.044 | 0.112 | 0.024 | 0.184 | -0.017 | 0.073 | 0.045 | 0.007 | 0.048 | 0.024 | -0.037 | 0.106 | 0.026
11 | RBM26 isoform 2 (UniProt Q5T8P6) | -0.012 | 0.03 | 0.374 | -0.154 | 0.022 | -0.056 | 0.036 | 0.136 | -0.036 | -0.089 | -0.003 | 0.058 | -0.088 | -0.432 | -0.176 | 0.021 | 0.12 | 0.168 | -0.033 | 0.045
12 | RPS6KA3 (UniProt P51812) | 0.023 | -0.107 | 0.024 | -0.177 | 0.02 | -0.019 | 0.103 | 0.032 | -0.066 | -0.017 | -0.065 | 0.046 | 0.035 | -0.798 (active) | -0.195 | -0.019 | -0.022 | 0.031 | -0.028 | 0.02
13 | SDCBP (UniProt O00560) | -0.003 | -0.216 | 0.101 | -0.043 | -0.008 | 0.094 | 0.048 | 0.086 | -0.006 | -0.361 (active) | -0.229 | 0.038 | 0.015 | -0.021 | -0.12 | 0 | -0.076 | -0.058 | 0.018 | 0.025
14 | RPL31 (UniProt P62899) | -0.08 | 0.079 | -0.56 | 0.396 | -0.158 | 0.35 | 0.029 | -0.001 | 0.173 | -0.167 | 0.342 | 0.024 | 0.001 | 0.179 | 0.14 | -0.041 | -0.231 | -0.082 | 0.151 | -0.095
15 | RBM26 isoform 3 (UniProt Q5T8P6) | 0.066 |  |  |  |  |  |  |  |  |  |  |  |  |  |  |  |  |  |  | 
16 | RPP25L (UniProt Q8N5L8) | -0.031 | 0.059 | -0.014 | 0.145 | 0.06 | 0.045 | -0.01 | -0.019 | -0.005 | -0.027 | 0.143 | -0.04 | 0.044 | -0.087 | 0.09 | -0.031 | -0.058 | 0.004 | 0.044 | -0.004
17 | RAD50 isoform 2 (UniProt Q92878) | 0.031 | 0.064 | 0.044 | -0.039 | 0.02 | -0.017 | 0.029 | 0.021 | -0.023 | 0.033 | -0.015 | 0.009 | -0.039 | -0.112 | -0.089 | -0.016 | 0.023 | 0.042 | -0.017 | 0.063

Source: the supplement of paper PMC10849652
